Records with an inconclusive call do not appear. A number with no mark means an inactive call. Calls of active or inactive are those of the source. Calls follow the shape of the dose curve; as a rule, active = well fitted curve in either direction with a large enough effect (not every such curve was filed as active); inconclusive = small, poorly fitted or top-dose-only effect, or another doubt; inactive = flat fitted curve, though single readings scatter.
% is scaled to controls: 0 for no effect and ±100 for the full control effect.

This assay is described as follows: NFAT Signaling Pathway (AID 444). The conditions noted are these: Jurkat NFAT-bla M1, carbachol, beta-lactamase ratio, 5 h; at 7.69 µM (top of the series) unless noted. An excerpt: NCGC Assay Overview: The nuclear factor of activated T cells (NFAT) family of transcription factors has been found primarily in most immune system cells and some other non-immune cells. NFAT plays the immunomodulatory role, primarily in T-cell activation and differentiation. NFAT target genes are also involved in the regulation of apoptosis and differentiation in non-immune cell types. The NFAT sequence was engineered to the upstream of the ?-lactamase reporter gene and transfected into Jurkat cells with co-transfection of muscarinic receptor1 [provided by Invitrogen Corp]. When an extracellular stimulus, such as carbachol, binds to the GPCR M1 receptor, it stimulates a signaling cascade that activates NFAT response element and ?-lactamase expression by phosphorylating the NFAT binding protein. This cell based ?-lactamase reporter gene assay can accurately monitor any changes occurring along the NFAT pathway, and can be used for screening small molecule inhibitor or activator upon activation by carbachol EC50 concentration. A small molecular library were screened in a titration series resulting in AC50s (can be either IC50s or EC50s).
NCGC Assay Protocol Summary: The cells were prepared in RPMI 1640 medium containing 0.1% dialyzed FBS and 25 mM HEPES at 1.6 x 10^6cell/ml. The assay was performed in 1536-well plate format as follows: 5 ul of cell preparation 23 nl of compounds 1ul of carbachol (final concentration 1 uM) Briefly centrifuge the plates and incubate at 37 °C for 5 hours 1 ul of CCF4 dye mixture Incubate the plates at RT for 1 hour Read the plate in EnVision plate reader (Ex= 405nm, and Em1=460nm and Em2=530nm). The %Activity was determined from the ratio of 460nm/530nm. Data normalization and AC50 calculations were accomplished using GeneData software.
With `CC(=O)OCC1=C(C(=O)[O-])N2C(=O)[C@@H](NC(=O)CCC[C@@H](N)C(=O)[O-])[C@@H]2SC1.[Zn+2]`, the activity change, negative = inhibition is 1.01% [at 38 µM].

On to `CCCOC(=O)[C@@H]1[C@@H](C(=O)O)[C@H]2CC[C@@H]1O2`, for which the activity change, negative = inhibition is -0.63%.

Regarding `COc1ccc(C[C@@H](N)c2ccc(OC)cc2)cc1`, the activity change, negative = inhibition was 3.98%.

As for `Cc1ccc(S(=O)ON2CCC(C(=O)O)(c3ccccc3)CC2)cc1` (stereo not given), the activity change, negative = inhibition was 5.73%.

Regarding `CCC1=C(C[C@H]2NCCc3cc(OC)c(OC)cc32)C[C@H]2c3ccccc3CCN2C1`, the activity change, negative = inhibition is -19.1%.

Consider `c1nc(N2CC2)c2cnn([C@@H]3CCCCO3)c2n1`, for which the activity change, negative = inhibition is 7.32%.

`CSc1ccc2c(c1)c(CCN)c(C)n2Cc1ccccc1Cl`: the activity change, negative = inhibition was 17.6%.

As to `COc1cccc2c1C(=O)c1c(O)c3c(c(O)c1C2=O)C[C@](O)(/C(C)=N\O)C[C@@H]3O[C@H]1C[C@H](N)[C@@H](O)[C@H](C)O1`, the activity change, negative = inhibition was -24.2%.

Regarding `N[C@@H](CP(=O)(O)O)C(=O)O`, the activity change, negative = inhibition was 2.91%.

In the case of `O=C(Oc1ccccc1)N1CCC[C@@]2(CCN(Cc3nccs3)C2)C1`, the activity change, negative = inhibition is -0.597%.

Regarding `O[C@H](CN1CC1)[C@@H](O)CN1CC1`, the activity change, negative = inhibition is -21.2%.

For `CO[C@H]1[C@H](O)[C@H](O[C@@H]2[C@H](Oc3cccc4c(O)c5c(=O)oc6ccc(C)c7c(=O)oc(c34)c5c67)O[C@@H](C)[C@H](O)[C@H]2O)O[C@@H](C)[C@@H]1O`, the activity change, negative = inhibition was 10.4%.

Consider `COc1cc(CCN)c(OC)c(OC)c1`, for which the activity change, negative = inhibition was -9.45%.

`Cc1ccc(C2(c3ccc(C)c(O)c3C)CCN(C)CC2)c(C)c1O`: the activity change, negative = inhibition is 3.1%.

Turning to `CS(=N)(=O)CC[C@H](N)P(=O)(O)O` (stereo not given in full), the activity change, negative = inhibition is -0.082%.

As to `COC(=O)[C@H](N)CCCN=C(N)N[N+](=O)[O-]`, the activity change, negative = inhibition is 13% [at 38 µM].

Consider `C=C[C@@H]1CN2CC[C@H]1C[C@H]2[C@H](O)c1ccnc2ccccc12`, for which the activity change, negative = inhibition was 0.393%.

`C[C@@]12CC[C@H]3[C@H](CCC4=CC(=O)CC[C@H]43)[C@H]1CC[C@H]2OC1(O)C(=O)c2ccccc2C1=O`: the activity change, negative = inhibition is -18.3%.

As for `C[C@@H]1O[C@H](OC2[C@@H](O)[C@H](O)C(O)[C@H](O)[C@H]2O)[C@@H](N)C[C@@H]1N=C(N)C(=O)O` (stereo not given in full), the activity change, negative = inhibition was 8.22%.

With `O=C(O)C(=O)Cc1ccc2c(c1)OCO2`, the activity change, negative = inhibition is 16.4%.

As to `c1ccc2c(c1)Sc1ccccc1N2C[C@H]1CN2CCC1CC2`, the activity change, negative = inhibition was -73.4% (active).

For the molecule `Cc1c([C@@H](C)[C@H]2NC[C@H](C)C[C@@H]2O)ccc2c1C[C@@H]1[C@H]2CC=C2C[C@@H](O)CC[C@@]21C`, the activity change, negative = inhibition is -6.08%.

Turning to `CC1=C2C(=O)[C@@H]3[C@@H](CC=C4C[C@@H](O)CC[C@@]43C)[C@H]2CC[C@@]12O[C@H]1C[C@H](C)CN[C@H]1[C@@H]2C`, the activity change, negative = inhibition is 3.5%.

Consider `C[n+]1c(/C=C\c2ccc(O)c3ncccc23)[se]c2ccccc21`, for which the activity change, negative = inhibition was -19%.

Take `COc1cc([C@@H](O)CN)ccc1O`: the activity change, negative = inhibition was 6.77% [at 38 µM].

For `O=C(O)/C=C\c1ccc[c]([Sb](=[O])([OH])[OH])c1`, the activity change, negative = inhibition was 12.6%.

In the case of `O=c1[nH]cnc2[nH]cc(CN3CCCCC3)c12`, the activity change, negative = inhibition is 3.17%.

As to `O=S(=O)(Nc1nccs1)c1ccc([As](=O)(O)O)cc1`, the activity change, negative = inhibition was 8.49%.

Regarding `CC(C)[C@]1(O)[C@@H](OC(=O)c2ccc[nH]2)[C@]2(O)[C@@]3(C)C[C@@]4(O)O[C@@]5([C@H](O)[C@@H](C)CC[C@]35O)[C@]2(O)[C@]41C`, the activity change, negative = inhibition is 3.93%.

Consider `NNc1nncn1N`, for which the activity change, negative = inhibition is 5.16%.

On to `C1C[C@@H]2CN(CCCN3CCOCC3)[C@@H](C1)O2`, for which the activity change, negative = inhibition was 9.72%.

As for `N[C@@H](CSC1c2ccccc2-c2ccccc21)C(=O)O`, the activity change, negative = inhibition was -6.99%.

Take `O=C(Nc1ccc([As](=O)(O)O)cc1)Nc1cccc(Cl)c1Cl`: the activity change, negative = inhibition is 6.56%.

Take `C=CCN1CC[C@]23c4c5ccc(O)c4O[C@@H]2/C(=N/NC(=O)c2ccccc2)CC[C@@]3(O)[C@H]1C5`: the activity change, negative = inhibition is -2.19% [at 38 µM].

`O=C(O)CSCC(=O)O`: the activity change, negative = inhibition was 2.38%.

Turning to `N[C@H](Cc1c[nH]c2ccccc12)P(=O)(O)O`, the activity change, negative = inhibition is -3.98%.

On to `COc1ccc(C[C@@H]2C(=O)N[C@H](C)C(=O)N(C)[C@@H]3C(=O)N(C)[C@@H](Cc4ccc(O)c(c4)Oc4ccc(cc4)[C@H]3O)C(=O)N[C@@H](C)C(=O)N[C@H](C)C(=O)N2C)cc1`, for which the activity change, negative = inhibition was -133% (active).

For `C[As+](C)(c1ccc(Br)c([N+](=O)[O-])c1)c1ccc(Br)c([N+](=O)[O-])c1.O=[N+]([O-])O`, the activity change, negative = inhibition is -2.2%.

As to `CCNC(=O)[C@@H]1O[C@@H](n2cnc3c(N)ncnc32)[C@@H](O)[C@H]1O`, the activity change, negative = inhibition is -9.11% [at 38 µM].

`C[C@H](Br)C(=O)N[C@H](CO)C(=O)O`: the activity change, negative = inhibition was 5.22%.

Source of the values: PubChem BioAssay (NCATS).
